Data on eight compounds can be found in PubChem BioAssay (NCI).

Each structure is given as a SMILES string. The panel holds about 83,000 compounds, 20% with a hit somewhere; the sample as a whole holds those more often.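 Values shown are percent growth following 48 h exposure of cells in 96-well plates to a single concentration of compound; below 10 was considered active.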 A number with no mark means an inactive call. Calls of active or inactive are those of the source.

Among the test systems are HCT-15 colon; HT29 colon; SNB-75 CNS; SNB-19 CNS; U251 CNS; PC-3 prostate; SK-MEL-5 melanoma; UACC-62 melanoma; LOX IMVI melanoma; SK-MEL-28 melanoma; SK-MEL-2 melanoma; EKVX NSCLC; SN12C renal; UO-31 renal; ACHN renal; CAKI-1 renal; A498 renal; CCRF-CEM leukemia; MOLT-4 leukemia; TK-10 renal.
Experiment in all cases: NCI-60 one-dose screen, 48 h (100 = growth as untreated, 0 = no growth, -100 = all killed)
Settings in all cases: 10 µM unless noted

Turning to `N#CC1=C(N)Oc2c(ccc3ccccc23)C1c1ccccc1` (configuration not stated), the growth is 8.12% (active) in the test with HCT-15 colon; -2.07% (active) in the test on HT29 colon; 35.6% in the test on SNB-75 CNS; 26.6% in the test on SNB-19 CNS; 9.37% (active) with U251 CNS; 6.19% (active) with PC-3 prostate. Also, the growth in the test with SK-MEL-5 melanoma was 4.54% (active); in the test with UACC-62 melanoma it was 26.9%; in the test with LOX IMVI melanoma it was 7.97% (active); with SK-MEL-28 melanoma it was 49.4%; in the test on SK-MEL-2 melanoma, 43.1%; in the test on EKVX NSCLC, 41.9%. For the same compound, the growth in the test with SN12C renal was 32.5%; in the test with UO-31 renal it was 39.3%; with ACHN renal it was 31.2%; with CAKI-1 renal it was 18.1%; with A498 renal, 33.7%; with CCRF-CEM leukemia, 9.24% (active). Also, the growth with MOLT-4 leukemia is 14.6%.
As to `CN1C(=O)/C(=C\c2nc([P+](c3ccccc3)(c3ccccc3)c3ccccc3)c(N3CCOCC3)o2)SC1=S`, the growth was 91.3% with HCT-15 colon; 98.3% in the test on HT29 colon; 92.1% with SNB-75 CNS; 12.5% with SNB-19 CNS; 66.2% with U251 CNS; 46.1% in the test with PC-3 prostate. In addition, the growth with SK-MEL-5 melanoma is 78.4%; with UACC-62 melanoma, -3.31% (active); in the test on LOX IMVI melanoma, 86.1%; in the test with SK-MEL-28 melanoma, 11%; in the test with SK-MEL-2 melanoma it was 71.5%; in the test on EKVX NSCLC, 92.3%. Further, the growth is 68.4% in the test with SN12C renal; 80.4% in the test on UO-31 renal; 102% in the test on ACHN renal; 91.5% in the test on CAKI-1 renal; 85.6% with A498 renal; 19.9% in the test on CCRF-CEM leukemia. Also, the growth with MOLT-4 leukemia is 81.5%.
In the case of `CSc1nc(N)c(NS(=O)(=O)c2ccc(C(C)=O)cc2)c(=O)[nH]1`, the growth in the test on HCT-15 colon is 98.4%; in the test with HT29 colon it was 103%; in the test with SNB-75 CNS, 87.6%; in the test on SNB-19 CNS, 107%; in the test on U251 CNS it was 112%; in the test on PC-3 prostate, 102%. Also, the growth in the test on SK-MEL-5 melanoma was 97.5%; with UACC-62 melanoma, 98.3%; in the test with LOX IMVI melanoma, 101%; with SK-MEL-28 melanoma, 104%; in the test on SK-MEL-2 melanoma it was 100%; with EKVX NSCLC, 97.2%. For the same compound, the growth in the test on SN12C renal was 101%; with UO-31 renal, 100%; with ACHN renal it was 108%; in the test with CAKI-1 renal it was 90.1%; with A498 renal it was 105%; with CCRF-CEM leukemia, 109%. The growth in the test on MOLT-4 leukemia is 112%.
On to `Oc1c(Br)cc(Br)c2ccc(Cn3cc(-c4ccc(C(F)(F)F)cc4)nn3)nc12`, for which the growth in the test on HCT-15 colon was 25.2%; in the test with HT29 colon, 59%; in the test on SNB-75 CNS, 77.2%; with SNB-19 CNS, 94%; in the test on U251 CNS it was 102%; in the test with PC-3 prostate it was 77.6%. For the same compound, the growth in the test on SK-MEL-5 melanoma is 98.2%; with UACC-62 melanoma it was 67.8%; in the test with LOX IMVI melanoma, 11.5%; in the test with SK-MEL-28 melanoma, 48.1%; in the test on SK-MEL-2 melanoma, 90.9%; with EKVX NSCLC it was 83.6%. In addition, the growth in the test on SN12C renal was 71%; in the test with UO-31 renal it was 63.5%; in the test with ACHN renal, 26.4%; with CAKI-1 renal, 13.2%; in the test with A498 renal it was 96.8%; in the test on CCRF-CEM leukemia it was 2.97% (active). In the test with MOLT-4 leukemia, the growth was 11.3%.
For the compound `C/C(=N\O)c1ccc(Cl)cc1`, the growth was 112% with HCT-15 colon; 108% in the test on HT29 colon; 89.6% with SNB-75 CNS; 104% with SNB-19 CNS; 103% in the test with U251 CNS; 86.3% with PC-3 prostate. Also, the growth is 108% in the test on SK-MEL-5 melanoma; 95% with UACC-62 melanoma; 105% in the test with LOX IMVI melanoma; 122% in the test with SK-MEL-28 melanoma; 120% in the test on SK-MEL-2 melanoma; 103% in the test with EKVX NSCLC. Further, the growth with SN12C renal is 99%; in the test on UO-31 renal, 91.4%; in the test on ACHN renal, 105%; in the test on CAKI-1 renal, 96.9%; in the test on A498 renal it was 111%; with CCRF-CEM leukemia, 118%. The growth in the test with MOLT-4 leukemia is 86.3%.
Regarding `O=c1[nH]c(-c2ccccc2)nc2sc3cc(O)ccc3c12`, the growth was 69.4% with HCT-15 colon; 106% in the test on HT29 colon; 83.2% in the test with SNB-75 CNS; 99.8% in the test with SNB-19 CNS; 84.1% in the test with U251 CNS; 77.3% in the test on PC-3 prostate. Besides, the growth is 86.3% with SK-MEL-5 melanoma; 73.6% with UACC-62 melanoma; 82.7% with LOX IMVI melanoma; 93.9% with SK-MEL-28 melanoma; 103% in the test on SK-MEL-2 melanoma; 66.4% with EKVX NSCLC. Moreover, the growth in the test on SN12C renal is 89.1%; in the test on UO-31 renal, 55.9%; with ACHN renal, 76.2%; in the test with CAKI-1 renal, 68.9%; with A498 renal it was 79.3%; in the test on CCRF-CEM leukemia it was 73.1%. Also, in the test with MOLT-4 leukemia, the growth was 66.9%.
Consider `O=C(O)c1cn(C2CC2)c2cc(N3CCN(C(=O)N(c4ccccc4)c4nc(-c5ccccc5)cs4)CC3)c(F)cc2c1=O`, for which the growth is 6.28% (active) with HCT-15 colon; 4.23% (active) in the test on HT29 colon; -9.1% (active) with SNB-75 CNS; 15.7% in the test with SNB-19 CNS; 12.6% in the test on U251 CNS; 8.6% (active) in the test on PC-3 prostate. Further, the growth was -61.3% (active) with SK-MEL-5 melanoma; -4% (active) in the test on UACC-62 melanoma; -23.6% (active) in the test on LOX IMVI melanoma; 36.1% in the test with SK-MEL-28 melanoma; -18.3% (active) with SK-MEL-2 melanoma; 16.9% in the test on EKVX NSCLC. Besides, the growth with SN12C renal was 1.06% (active); with UO-31 renal, 5.23% (active); with ACHN renal, -79.1% (active); with CAKI-1 renal, 6.68% (active); with A498 renal, 3.2% (active); in the test with CCRF-CEM leukemia, 10.9%. For the same compound, the growth in the test on MOLT-4 leukemia is 2.43% (active).
Turning to `COc1ccc(-c2nc3cc(C(=O)NCc4ccccc4)ccc3n2C2CCCCC2)cc1`, the growth with HCT-15 colon is 10%; in the test on HT29 colon it was 28.1%; with SNB-75 CNS, 64.3%; in the test with SNB-19 CNS, 98.2%; in the test with U251 CNS it was 68.2%; in the test with PC-3 prostate it was 85.3%. For the same compound, the growth in the test on SK-MEL-5 melanoma is 38.6%; in the test with UACC-62 melanoma, 91%; in the test on LOX IMVI melanoma, 53.9%; in the test on SK-MEL-28 melanoma, 92.7%; in the test with SK-MEL-2 melanoma, 91.3%; in the test on EKVX NSCLC it was 46.4%. In addition, the growth was 94.6% in the test on SN12C renal; 61.6% with UO-31 renal; 90.9% in the test on TK-10 renal; 74.3% in the test on ACHN renal; 70.5% in the test on CAKI-1 renal; 76.8% in the test on CCRF-CEM leukemia. For the same compound, the growth with MOLT-4 leukemia was 66.6%.
